Assay outcomes deposited in PubChem by The Scripps Research Institute Molecular Screening Center.
Rows were chosen to be rich in hits. Some 3.4% of all compounds tested hit in one or more screens of this group.
TEAD-YAP inh = TEAD-YAP interaction inhibition. HEK-TIYL cells, TEAD-Gal4/YAP UAS-luciferase luminescence. inhibition, % at 9.12 µM. 1.4% of 640,000 active; in the data active = inhibition above about 32%
MITF inh = human MITF inhibition, primary screen; 0.91% of 650,000 active; AlphaScreen MITF homodimerization, bead proximity signal; inhibition, % at 2.6 µM; in the data active = inhibition above about 50%
Target sequence (O75030 whole entry, looked up): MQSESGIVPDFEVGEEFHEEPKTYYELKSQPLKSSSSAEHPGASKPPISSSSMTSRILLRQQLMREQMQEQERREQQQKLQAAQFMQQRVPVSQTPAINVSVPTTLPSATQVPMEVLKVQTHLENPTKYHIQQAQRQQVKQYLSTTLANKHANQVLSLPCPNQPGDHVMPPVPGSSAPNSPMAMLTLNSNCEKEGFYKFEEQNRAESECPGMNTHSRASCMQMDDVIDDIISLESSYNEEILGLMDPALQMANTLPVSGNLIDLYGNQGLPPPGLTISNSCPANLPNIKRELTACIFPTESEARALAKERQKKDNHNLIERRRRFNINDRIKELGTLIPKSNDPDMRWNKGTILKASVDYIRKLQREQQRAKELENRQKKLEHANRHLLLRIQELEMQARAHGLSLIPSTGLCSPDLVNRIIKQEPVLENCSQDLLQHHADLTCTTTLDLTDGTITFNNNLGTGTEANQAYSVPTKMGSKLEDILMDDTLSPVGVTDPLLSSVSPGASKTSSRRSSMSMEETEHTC
FBW7 activator = human FBW7 E3 ligase activation, primary screen. AlphaScreen FBW7–phospho-cyclin E peptide binding, activator screen. normalized activity (activation), % at 26.1 µM. 0.13% of 650,000 active. AID 1259310; in the data active = normalized activity above about 1.9%;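 also: purified mutant Fbw7 with reduced substrate affinity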
GPR151 activ = human GPR151 activation; 1% of 650,000 active; PathHunter beta-arrestin GPR151 cells, luminescence; Q8TDV0; activation, % at 11.2 µM; AID 1508602; in the data active = activation above about 4.9%
A number is an active result; n = inactive; ! = not confirmed by another sample.

SMILES	TEAD-YAP inh	MITF inh	FBW7 activator	GPR151 activ
CCOC(=O)c1oc2ccccc2c1NC(=O)COc1ccc(C)cc1	n	n	n	n
COc1cccc(Nc2cc(N3CCCC3)c3noc4c3c2C(=O)c2ccccc2-4)c1	n	n	n	n
CC(=O)Nc1nc2c(C)cc(N)cc2s1	n	n	30.2	n
CCOC(=O)N/N=C/c1c2ccccc2cc2ccccc12	n	n	n	n
Cc1cc(/C=C2/C(=O)NC(=S)N(Cc3ccco3)C2=O)c(C)n1C	n	77	n	n
O=C(COc1ccccc1)N1CCN(c2ccc(Nc3ccncc3)nn2)CC1	n	n	2.0	n
COc1cc(/C=C/C(=O)N2CCC=CC2=O)cc(OC)c1OC	77.9	n	n	n
COc1ccccc1C(=O)NCCn1cc(SCC(=O)Nc2ccc(Br)cc2)c2ccccc21	n	n	2.0	n
CCN(CC)C(=O)c1ccc2nc(NC(=O)c3ccc(N)cc3)sc2c1	80	n	n	n
CCN1CCN(C2CCN(Cc3cccc([N+](=O)[O-])c3)CC2)CC1	n	n	n	n
COc1cccc(-c2csc3nnc(SCC(=O)c4ccc(NC(C)=O)cc4)n23)c1	n	n	13.1	n
Cc1ccc(O)c(/C=N/NC(=O)c2ccccn2)c1	n	57	n	n
COc1ccc(CSc2ccc(C(=O)O)cc2[N+](=O)[O-])cc1	n	n	n	n
CC(=O)N1CCN(Cc2ccc3c(c2)CN(Cc2ccc(Cl)cc2)CCO3)CC1	47	n	n	n
CCOc1ccc(Nc2nc(-c3c(C)nc4cc(C)ccn34)cs2)cc1	67	n	n	n
CCc1cccc(OCC(O)CN2CCC(C(N)=O)CC2)c1 (configuration not stated)	n	n	n	n
COC(=O)N/N=C/c1ccc(Br)s1	n	n	n	n
O=C1c2ccccc2C(=O)N1Cc1cccnc1	n	n	n	n
CN(C(=O)c1ccc(F)cc1)C1(C)CCS(=O)(=O)C1 (configuration not stated)	n	n	n	n
CNC(=O)CN(c1cccc(Cl)c1)S(=O)(=O)c1ccc(OC)cc1	45	n	n	n
CC1CCc2c(sc(NC(=O)c3ccco3)c2C(=O)O)C1 (configuration not stated)	33	n	n	n
COc1ccc(CCNc2nc(Nc3cccnc3)nc3c2ncn3-c2ccsc2)cc1	64.8	n	n	n
CC(C)C1CCC(Nc2ncc(-c3cccc(C(=O)NCCN(C)C)c3)n3ccnc23)CC1 (configuration not stated)	38.5	n	n	n
O=C(c1ccc(Cl)cc1)c1conc1C(=O)c1cccs1	n	n	n	n
Cc1sc2nc(Cc3ccccc3)n(C3CCN(C(=O)c4ccco4)CC3)c(=O)c2c1C	n	n	n	n
SMILES	TEAD-YAP inh	MITF inh	FBW7 activator	GPR151 activ
O=C1OC(c2cccc([N+](=O)[O-])c2)=N/C1=C/c1ccccc1F	n	n	n	n
CCOC(=O)/C(Cl)=C(\C)Nc1ccccc1N	n	n	n	n
C/C(=N\NC(=O)c1ccc(O)c(O)c1)c1ccc(Br)c([N+](=O)[O-])c1	32	n	n	n
Cc1ncn(-c2ccc(Nc3ncc4cccc(-c5cccc(F)c5)c4n3)cc2)n1	n	n	n	n
Cc1cccc(NC(=O)c2c(Cl)nc(Cl)c(Cl)c2Cl)c1C	36	n	n	n
CCOC(=O)C1CCN(c2cccc3c2C(=O)c2ccccc2C3=O)CC1	n	n	n	n
COc1ccccc1NC(=O)Cn1cc(C(C)=O)c2ccccc21	37	n	n	n
COCCOC(=O)c1[nH]c2c(c1C)C(=O)CC(c1cccs1)C2 (configuration not stated)	48.9	n	n	n
COc1ccc(C(NC(=O)C(C)C)c2ccc3cccnc3c2O)cc1OC (configuration not stated)	89.9	62.1	n	n
Cc1nonc1CN(C)Cc1c(C(=O)N(C)CCc2ccccc2)nc2sccn12	n	n	n	n
CC(=NCc1ccco1)c1c(C)[nH]n(-c2nc3ccccc3s2)c1=O	41!	n	n	n
O=C(NC1CCCCC1)C(=S)NC1CCCC1	n	n	n	n
COc1cc(Nc2nc(Nc3cnccn3)nc3c2ncn3-c2ccsc2)cc(OC)c1OC	38	n	n	n
CCOC(=O)c1ccc(NC(=O)c2cccc(Oc3ccccc3)c2)cc1	48	n	n	n
N#C/C(=C/c1cccc2ccccc12)c1nc(-c2ccccc2)cs1	n	n	n	n
Cc1ccc(NC(=O)c2c(C)nc3c(C)cccn23)c(C)c1	n	n	n	n
Nc1nc(SCC(=O)Nc2ccccc2C(=O)NC2CC2)n[nH]1	n	n	n	n
CCOC(=O)c1c(NC(=O)CN2CCN(CC)C(=O)C2=O)sc2c1CCCC2	44	n	n	n
COc1ccc(C(=O)c2ccc(OC)c(N)c2)cc1N	36.1	n	n	n
COc1cc(Nc2nccn3c(-c4ccccc4)cnc23)cc(OC)c1OC	59	n	n	n
CC(=O)N(C1=C(N2CCOCC2)C(=O)c2ccccc2C1=O)c1cc(C)cc(C)c1	39	n	n	n
CC(C)(C)C1CCc2c(sc(NC(=O)c3cccc(Cl)c3)c2C(=O)O)C1 (configuration not stated)	53	n	n	n
CC(C)(C)c1ccc(C(=O)Nc2ccc(S(=O)(=O)Nc3nccs3)cc2)cc1	n	n	n	n
CC[n+]1ccc(/C=C/c2cccc(OC)c2OC)cc1	34.1	n	n	n
Cc1cccc(OCCCC(=O)Nc2nccs2)c1	n	n	n	n
SMILES	TEAD-YAP inh	MITF inh	FBW7 activator	GPR151 activ
CCOc1cc(C=O)ccc1OCC(=O)OC	n	n	n	n
Cc1cc(C)c(NC(=O)CN(C)S(=O)(=O)c2ccc3c(c2)C(C)(C)C(=O)N3C)c(C)c1	n	n	n	n
CCOc1ccc(-c2cc(=O)c3cc(O)ccc3o2)cc1	47.0	n	n	n
Cc1nc2cc(-c3nc4ccccc4s3)ccc2n1-c1ccccc1	59	n	n	n
COc1ccc(CNC(=O)Cc2ccc(-n3cccc3)cc2)cc1	45	n	n	n
O=C(Nc1nc(-c2cccc3ccccc23)cs1)c1cc([N+](=O)[O-])ccc1Cl	44	n	n	n
COc1ccc(Nc2nc(N3CCN(c4ccccc4OC)CC3)nc3[nH]ncc23)cc1	n	n	n	n
CCOc1ccc(N2C(=O)c3ccc(Oc4ccc(NC(=O)CSc5ccc(C)cc5)cc4)cc3C2=O)cc1	n	n	n	n
O=C(c1cccc(Br)c1)c1cn[nH]c1-c1ccccc1O	46	n	n	n
COCCn1c(C)cc(/C=C2/C(=O)NC(=S)N(Cc3ccco3)C2=O)c1C	n	65	n	n
